FMDV inh: High Throughput Screening for Foot and Mouth Disease Virus Antivirals; FMDV antiviral cell-based qHTS; 1.2% of 410,000 active; Potency, µM (highest dose often 57.9 µM), without a hit: top-dose activity change, negative = inhibition, actives largely listed as inhibitors; calls by dose curve; tested in HEK293T cells; further: read-out not given here; potency means the concentration at half of the fitted maximal effect; on the % scale 0 is the no-effect control and ±100 the full control effect; nearly all actives have a fitted effect of over 45% in size
Cycloheximide cs: Cycloheximide Counterscreen for Small Molecule Inhibitors of Shiga Toxin. 12% of 300,000 active. cell reporter, cycloheximide protein synthesis inhibition counterscreen. max response, %; in the data active means max response mostly above about 13%, no sharp cut-off; inactive means mostly below about 14%; further: read at 38.3 µM for the half of the compounds with a filed dose; 0% is about no effect
Shiga inhibitor: A qHTS for Small Molecule Inhibitors of Shiga Toxin | 9.2% of 290,000 active | AID 2315, 2010 | Vero cells, Shiga toxin protein synthesis inhibition reporter | inhibition, % at 38.7 µM; in the data active means inhibition mostly above about 28%, no sharp cut-off; inactive means mostly below about 43%; further: 0% is about no effect
Sm TGR block: qHTS Assay for the Inhibitors of Schistosoma Mansoni Peroxiredoxins; Schistosoma mansoni thioredoxin glutathione reductase (TGR), Q962Y6; Potency, µM (highest dose often 114 µM), for inactives: at the top dose activity change, negative = inhibition, most hits filed as inhibitors; 3% of 360,000 active; AID 485364, 2010; purified TGR, DTNB reduction, TNB absorbance 405 nm; active means well fitted inhibition curve with a large enough effect; inconclusive means small, poorly fitted or top-dose-only effect; inactive means no such curve, though single readings can be large or run the other way; further: potency means the concentration at half of the fitted maximal effect; on the % scale 0 is the no-effect control and ±100 the full control effect; nearly all actives have a fitted effect of over 60% in size
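Kinetic colorimetric format: TGR-catalysed, NADPH-driven DTNB reduction monitored via TNB absorbance. Enzyme dispensed at 20 nM; compound exposure 15 min at room temperature before reaction start.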
Active calls of the source: *; ? = inconclusive; nt = no result given; + = active, no number; [ ] = remark or other dose. Hits are enriched below; roughly 12% of the tested compounds scored in any of these assays.

SMILES | FMDV inh | Cycloheximide cs | Shiga inhibitor | Sm TGR block
O=C(COc1ccccc1)Nc1ccc(Cl)cc1Cl | nt | 52.8* | 92.6* | 0.0%
Cc1c(C(=O)NCCCN2CCCC2=O)oc2ccccc12 | 35.6% | 26.6* | 72.2* | 4.0%
Cc1ccccc1C(=O)NC1CCN(CC(=O)Nc2ccc(N(C)C)cc2)CC1 | 5.0% | -3.7 | 9.4 | 39.8µM*
CCc1ccc(CNC(=O)COc2cc(=O)n(CC)c3ccccc23)cc1 | -23.3% | nt | nt | 0.2%
CSc1ccccc1NC(=O)c1cc2ncc(Br)cn2n1 | 8.4% | 18.5* | 93.7* | -12.6%
Cc1cc(C)cc(N=Cc2c(O)c3ccccc3oc2=O)c1 | 17.2% | 14.8 | 12.2 | 3.0%
O=C(CC1C(=O)NCCN1C/C=C/c1ccccc1)NCCCC1CCCC1 (centres undefined) | -12.8% | 37.3* | 74.6* | 11.2%
Cc1cccc(Cn2c(=O)n(CC3CCC(C(=O)NC(C)C)CC3)c(=O)c3sccc32)c1 (centres undefined) | 9.4% | nt | nt | -2.6%
Cc1c(C)n(Cc2ccccc2)c2ccc(C(=O)OCCN(C)C)cc12 | 11.3% | 29.1* | 67.6 | 0.4%
CCOC(=O)c1c(C)oc2c1cc(NS(=O)(=O)c1ccc(C)cc1)c1ccccc12 | 25.2% | nt | nt | -1.1%
CC(=O)c1ccc(NC(=O)c2cc3c([nH]c2=O)CC(c2ccccc2)CC3=O)cc1 (centres undefined) | 32.9% | nt | nt | -9.4%
Cc1ccc(NS(=O)(=O)c2ccc3c(c2)N(C)C(=O)CC(=O)N3C)cc1Cl | 58.4% | nt | nt | -15.6%
O=C(O)CSCC(=O)Nc1ccc(C(=O)O)cc1 | 3.6% | 11.3 | 20.4 | -17.2%
COC(=O)c1sc(NC(=O)c2oc3ccccc3c2C)nc1C | 17.1% | 28.1* | 37.6* | 6.3%
CC(=O)Nc1c(C)nn(-c2ccccc2)c1N1CCC(C(=O)NCc2ccc(F)cc2)CC1 | -10.1% | nt | nt | 3.6%
O=C(CSc1nc(-c2cccs2)nc2cc(=O)[nH]n12)Nc1ccccc1Cl | ? | nt | nt | 0.5%
COC(=O)c1ccc(NC(=O)CCn2c(=O)oc3ccccc32)cc1 | 13.5% | 28.7* | 40.4* | 1.3%
Cc1ccccc1OCC(=O)Nc1cc(-c2cccc(Br)c2)nn1-c1ccccc1 | -4.5% | nt | nt | 1.7%
CC(C)Oc1ccc(C(=O)NNC(=O)c2ccccc2C(=O)O)cc1 | 55.4% | 17.4* | 30.4 | -5.4%
CN(Cc1ccccc1)C(=O)CCS(=O)(=O)c1ccc2c(c1)n(C)c(=O)c(=O)n2C | -26.7% | -3.0 | -1.7 | 22.4µM*
Cc1ccc(NC(=O)Cn2c(=O)n(Cc3nc(-c4ccccc4)no3)c(=O)c3cc4c(cc32)OCO4)cc1C | ? | nt | nt | 5.0%
O=C(N/N=C/c1ccc(OC(=O)c2cccs2)cc1)c1cccc(F)c1 | 52.6% | 47.0* | 31.2 | 0.0%
Cc1ccccc1OCC(=O)Nc1ccc2c(c1)C(=O)c1ccccc1C2=O | -6.2% | 22.5* | 38.3* | -8.0%
Cc1cccc2[nH]c(-c3ccc(NC(=O)c4ccco4)cc3)nc12 | 21.4% | 31.9* | 125.9* | -1.4%
COc1ccc(NC(=S)NC(=O)c2cccnc2)cc1 | 26.1% | 12.2 | 13.3 | 22.4µM*
SMILES | FMDV inh | Cycloheximide cs | Shiga inhibitor | Sm TGR block
Cc1[nH]nc(SCC(=O)N2CCCC2)c1[N+](=O)[O-] | 20.1% | -0.3 | 20.7 | -4.7%
CCCCCn1c(=O)c2ccccc2n2c(CCl)nnc12 | 20µM* | 33.3* | 34.6 | 14.1µM*
CC(C)(C)c1ccc(CSc2nc(N)cc(=O)[nH]2)cc1 | -5.6% | 38.6* | 41.4* | -6.5%
COc1ccc(NC(=O)Cn2c(=O)n(C(C)C)c(=O)c3oc4ccccc4c32)cc1Cl | -29.1% | nt | nt | -1.2%
COCC(C)n1c(SCC(=O)NC(=O)Cc2ccccc2)nc2ccccc2c1=O (centres undefined) | -17.7% | nt | nt | 6.5%
O=C1C2CC=CCC2C(=O)N1c1ccc(OCC(O)Cn2nnc3ccccc32)cc1 (centres undefined) | ? | -2.2 | -9.3 | 4.0%
COc1cccc(C(=O)Nc2ccc3c(c2)C(=O)N(CC2CCCO2)C3=O)c1 (centres undefined) | ? | 44.4* | 55.3* | 2.6%
O=C(N/N=C/c1ccccn1)c1ccc(Br)o1 | 47.8% | 19.3* | 44.2* | 5.6%
CN(Cc1cccs1)C(=O)Cc1csc(-c2ccccc2)n1 | 64.8% | 47.2* | 69.1* | 5.5%
Cc1ccc(NC(=O)N2CCC(NC(=O)c3ccccc3C)CC2)cc1 | 1.6% | -1.3 | 22.4 | -1.0%
O/N=C\c1ccc(-c2ccccc2)o1 | 19.9% | 21.3* | 92.5* | 1.9%
COc1ccc(C(=O)Nc2ccccc2C(=O)Nc2ccncc2)cc1 | 6.7% | 24.9* | 58.1 | 1.6%
COc1ccc(/C=C/C(=O)O/N=C(\N)c2cccnc2)cc1OC | 3.7% | 28.6* | 24.9 | -0.6%
Cc1cc(C)cc(NC(=O)CSc2nc(-c3ccccc3)c3cc(F)ccc3n2)c1 | ? | nt | nt | 2.1%
CCOc1ccc(C(c2c(O)cc(C)n(Cc3ccco3)c2=O)N2CCCCC2)cc1 (centres undefined) | -6.4% | nt | nt | 7.08µM*
COc1ccc(C(=O)Nc2cc(Cl)ccc2Cl)c(OC)n1 | 9.9% | 17.8* | 21.4 | 5.9%
CCOc1ccc(-c2cc(OC(=O)c3ccccc3)c3c(C)oc(C)c3c(=O)c2)cc1 | 5.5% | nt | nt | 50.1µM*
CNS(=O)(=O)c1ccc2c(c1)NC(=O)C1CCCN21 (centres undefined) | -12.1% | -1.4 | -16.2 | ?
CCC(CC)C(=O)N1CCCC(c2nc(-c3cccs3)no2)C1 (centres undefined) | -5.3% | 17.0 | 61.0* | 2.9%
c1ccc(COCCCc2cnc[nH]2)cc1 | -11.3% | -0.7 | 21.4 | nt
Cc1ccc(N2C(=O)[C@@H]3[C@H](C2=O)C2c4ccccc4C=CN2[C@@H]3C(=O)c2ccco2)c(C)c1 (some centres undefined) | 7.4% | 17.8 | 15.0 | ?
COC(=O)c1cc(S(=O)(=O)N2CCN(c3ccc(OC)cc3)CC2)c[nH]1 | -8.2% | nt | nt | 8.6%
COc1ccccc1NC1=C(Cl)C(=O)N(C2CCCCC2)C1=O | -14.8% | 1.4 | 15.9 | -10.9%
Cc1cc(-c2ccccc2)nc(N2CCC(C(=O)NCc3ccccc3Cl)CC2)n1 | nt | 26.6* | 54.4* | -4.1%
Cc1cc(C)cc(NC(=O)c2ccc([N+](=O)[O-])o2)c1 | -6.4% | 34.0* | 35.3* | 35.5µM*
SMILES | FMDV inh | Cycloheximide cs | Shiga inhibitor | Sm TGR block
CCCn1nnc(NC(=O)C(c2ccccc2)c2ccccc2)n1 | -4.3% | -2.6 | 20.6 | 3.0%
CC1Cc2cc(/C(O)=C3\C(=O)C(=O)N(CCN(C)C)C3c3ccccc3F)ccc2O1 (centres undefined) | 15.6% | 17.5* | 77.1* | -29.1%
Cc1ccc(C(=O)c2cc3c(cc2[N+](=O)[O-])OCCO3)cc1 | 36.9% | 15.8* | 35.4 | 17.7%
COC(=O)C1CCN(C(=O)/C=C/c2ccc3c(c2)OCO3)CC1 | 53.5% | 15.2* | nt | 2.4%
COc1ccc2c(c1)O/C(=C\c1ccccc1C)C2=O | 30.3% | 31.2* | 65.7* | 12.7%
NS(=O)(=O)c1ccc(NC2=CC(=O)C(=O)c3ccccc32)cc1 | 25.1µM* | 1.8 | -1.3 | -21.7%
CCOc1ccc(NC(=O)Cn2cc(S(=O)(=O)NC)c(S(=O)(=O)NC)c2)cc1 | 22.8% | nt | nt | 0.7%
C/C(=N\NC(=O)c1ccc(F)cc1)c1cccc(NC(=O)c2cccc(F)c2)c1 | -2.8% | 15.6* | 35.1* | -11.0%
COc1cccc(CNc2ncnc3onc(C)c23)c1 | ? | nt | nt | -2.0%
COc1ccc(C(=O)C2CCCN(C(=O)c3n[nH]c4c3CCCC4)C2)cc1OC (centres undefined) | -12.7% | 16.1* | 29.9 | 38.4%
Cc1cc2[nH]c(=O)c(=O)[nH]c2cc1S(=O)(=O)Nc1cccc(C(F)(F)F)c1 | 4.2% | nt | nt | -9.9%
Fc1ccc(NC(=S)Nc2ccc(F)c(Cl)c2)cc1Cl | ? | 2.8 | 9.7 | ?
Cc1snc2sc(C(=O)c3ccc(F)cc3)c(N)c12 | 23.3% | 26.3* | 77.1* | -10.2%
